According to PubChem BioAssay (Tox21):
Inconclusive results are not listed. The source made the active and inactive calls. Unless noted, calls follow the shape of the full dose curve.

Tests used:
[1] = Nuclear factor erythroid 2-related factor 2/antioxidant responsive element (Nrf2/ARE) small molecule agonists: qHTS cell viability counter screen in human keratinocytes (AID 1919968; active = well fitted curve in the direction sought with a large enough effect in the repeat runs; an effect the other way counts as inactive or inconclusive; also: nearly all actives have a fitted effect of over 55% in size; also: potency is read from the fitted curve at half-maximal effect)
Method in brief: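 Stably transfected HaCaT (KeratinoSens), 1,500/well. Test agents in DMSO were applied for 23 h, 37 C/5% CO2. CellTiter-Fluor was incubated 1 h before the fluorescence read.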

[2] = Nuclear factor erythroid 2-related factor 2/antioxidant responsive element (Nrf2/ARE) small molecule agonists: luciferase reporter gene qHTS assay in human keratinocytes (AID 1919969); also: nearly all actives have a fitted effect of over 35% in size
[3] = biological target: Gonadotropin-releasing hormone receptor (Homo sapiens) (UniProt P30968); experiment: Human gonadotropin-releasing hormone receptor (GnRHR) small molecule agonists, calcium flux assay in GnRHR-HEK293 cells (AID 1920063); also: nearly all actives have a fitted effect of over 35% in size
Sequence of Gonadotropin-releasing hormone receptor (Homo sapiens) (P30968 whole entry, looked up): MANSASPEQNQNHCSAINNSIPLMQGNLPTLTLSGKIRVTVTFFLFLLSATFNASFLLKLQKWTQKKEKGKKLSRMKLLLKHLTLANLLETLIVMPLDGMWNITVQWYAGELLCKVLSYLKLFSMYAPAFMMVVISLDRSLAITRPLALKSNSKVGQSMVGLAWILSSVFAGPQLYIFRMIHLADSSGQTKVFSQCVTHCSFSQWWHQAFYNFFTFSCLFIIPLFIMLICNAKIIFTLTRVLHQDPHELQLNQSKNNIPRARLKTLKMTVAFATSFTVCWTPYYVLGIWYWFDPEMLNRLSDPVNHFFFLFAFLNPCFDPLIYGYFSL
Method in brief: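 Stable human GnRHR HEK293 line. 18 h plating, then calcium dye for 1 h at 37 C. Agonist-mode compound addition from DMSO stocks; fluorescence monitored 3 min.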

[4] = biological target: KiSS-1 receptor (Homo sapiens) (UniProt Q969F8); experiment: Human kisspeptin (KISS1R) small molecule agonists, calcium flux assay in KISS1R-HEK293 cells (AID 1920064; active = well fitted curve in the direction sought with a large enough effect in the repeat runs; an effect the other way counts as inactive or inconclusive)
Sequence of KiSS-1 receptor (Homo sapiens) (Q969F8 whole entry, looked up): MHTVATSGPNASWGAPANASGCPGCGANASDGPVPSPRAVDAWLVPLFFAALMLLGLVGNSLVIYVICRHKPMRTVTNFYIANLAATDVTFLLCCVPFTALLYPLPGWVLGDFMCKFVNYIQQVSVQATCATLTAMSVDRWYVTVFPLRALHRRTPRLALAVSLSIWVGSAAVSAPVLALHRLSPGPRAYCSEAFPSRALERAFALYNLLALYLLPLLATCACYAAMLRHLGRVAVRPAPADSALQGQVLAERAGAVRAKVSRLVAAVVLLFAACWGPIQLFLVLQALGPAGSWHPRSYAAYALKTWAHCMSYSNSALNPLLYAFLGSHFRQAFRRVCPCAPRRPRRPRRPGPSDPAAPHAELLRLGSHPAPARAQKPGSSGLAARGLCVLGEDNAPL
Method in brief: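 After overnight (18 h) culture at 37 C/5% CO2, human KISS1R-HEK293 cells received calcium dye for 1 h, then test compound; emission at 540 nm (excitation 480 nm) was tracked for 3 min.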

[5] = p53 small molecule agonists, cell-based qHTS assay with rat liver microsomes: qHTS cell viability counter screen (AID 1963580); also: nearly all actives have a fitted effect of over 45% in size
Method in brief: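 After the beta-lactamase ratio was read, CellTiter-Glo was added to the same wells and luminescence measured at 30 min; cells had been treated 16 h at 37 C with compounds, rat liver microsomes and NADPH (0.5 mg/mL final each).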

[6] = p53 small molecule agonists, cell-based qHTS assay: qHTS cell viability counter screen (AID 1963581); also: nearly all actives have a fitted effect of over 45% in size
Method in brief: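 qHTS counter screen: 16 h compound exposure at 37 C of p53RE-bla HCT-116 cells (4,000 per well, seeded 5 h prior), cell viability by ATP luminescence.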

[7] = biological target: 5-hydroxytryptamine receptor 2A (Homo sapiens) (UniProt P28223); experiment: 5-hydroxytryptamine receptor 2A (HTR2A) small molecule antagonists, cell-based qHTS assay (AID 1963586); also: nearly all actives have a fitted effect of over 45% in size
Sequence of 5-hydroxytryptamine receptor 2A (Homo sapiens) (P28223 whole entry, looked up): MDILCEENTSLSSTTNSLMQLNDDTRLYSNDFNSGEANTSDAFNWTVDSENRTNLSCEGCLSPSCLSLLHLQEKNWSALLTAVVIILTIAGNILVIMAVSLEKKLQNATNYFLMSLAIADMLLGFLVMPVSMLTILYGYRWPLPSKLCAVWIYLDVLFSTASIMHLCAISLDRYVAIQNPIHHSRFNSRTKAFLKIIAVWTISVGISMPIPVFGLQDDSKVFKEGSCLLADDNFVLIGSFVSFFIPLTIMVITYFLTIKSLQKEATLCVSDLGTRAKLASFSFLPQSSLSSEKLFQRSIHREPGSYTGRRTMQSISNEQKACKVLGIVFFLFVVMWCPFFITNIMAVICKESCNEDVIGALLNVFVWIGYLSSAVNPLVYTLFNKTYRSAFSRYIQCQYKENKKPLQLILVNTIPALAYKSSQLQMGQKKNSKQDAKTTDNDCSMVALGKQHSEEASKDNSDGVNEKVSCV
Method in brief: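 CHO cells stably expressing human HTR2A were plated for 18 h at 37 C, then loaded with calcium dye for 1 h. Compounds were preincubated 5 min at room temperature before DOI (4 nM solution) was added. Kinetic fluorescence was read for 3 min.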

[8] = biological target: 5-hydroxytryptamine receptor 2A (Homo sapiens) (UniProt P28223); experiment: 5-hydroxytryptamine receptor 2A (HTR2A) small molecule agonists, cell-based qHTS assay (AID 1963587); also: nearly all actives have a fitted effect of over 30% in size
Method in brief: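 CHO cells stably expressing human HTR2A, plated 18 h, loaded with calcium dye 1 h at 37 C. Agonist mode: compounds added and intracellular calcium fluorescence recorded kinetically for 2 min at 1 sec intervals.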

[9] = biological target: Muscarinic acetylcholine receptor M1 (Homo sapiens) (UniProt P11229); experiment: Cholinergic receptor muscarinic 1 (CHRM1) small molecule agonists, cell-based qHTS assay (AID 1963589); also: nearly all actives have a fitted effect of over 35% in size
Sequence of Muscarinic acetylcholine receptor M1 (Homo sapiens) (P11229 whole entry, looked up): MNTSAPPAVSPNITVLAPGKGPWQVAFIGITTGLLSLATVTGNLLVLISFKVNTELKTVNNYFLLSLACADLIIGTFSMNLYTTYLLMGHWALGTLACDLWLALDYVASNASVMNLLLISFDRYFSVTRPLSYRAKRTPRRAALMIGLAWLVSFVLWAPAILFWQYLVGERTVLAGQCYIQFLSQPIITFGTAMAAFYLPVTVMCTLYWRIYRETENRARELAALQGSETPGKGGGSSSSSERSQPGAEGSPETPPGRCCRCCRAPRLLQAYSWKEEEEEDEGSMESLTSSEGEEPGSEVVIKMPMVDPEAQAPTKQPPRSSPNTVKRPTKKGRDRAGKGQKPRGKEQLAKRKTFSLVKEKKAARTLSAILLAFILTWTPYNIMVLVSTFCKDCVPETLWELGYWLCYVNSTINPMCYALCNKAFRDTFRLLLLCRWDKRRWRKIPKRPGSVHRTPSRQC
Method in brief: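 Kinetic fluorescence (1 s intervals) of calcium-sensitive dye in human M1 CHO cells after compound addition; cells pre-incubated 18 h at 37 C/5% CO2 and dye-loaded 1 h.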

[10] = biological target: Beta-2 adrenergic receptor (Homo sapiens) (UniProt P07550); experiment: Adrenergic beta2 receptor (ADRB2) small molecule antagonists, cell-based qHTS assay (AID 1963592); also: series mostly up to about 92 µM; nearly all actives have a fitted effect of over 50% in size
Sequence of Beta-2 adrenergic receptor (Homo sapiens) (P07550 whole entry, looked up): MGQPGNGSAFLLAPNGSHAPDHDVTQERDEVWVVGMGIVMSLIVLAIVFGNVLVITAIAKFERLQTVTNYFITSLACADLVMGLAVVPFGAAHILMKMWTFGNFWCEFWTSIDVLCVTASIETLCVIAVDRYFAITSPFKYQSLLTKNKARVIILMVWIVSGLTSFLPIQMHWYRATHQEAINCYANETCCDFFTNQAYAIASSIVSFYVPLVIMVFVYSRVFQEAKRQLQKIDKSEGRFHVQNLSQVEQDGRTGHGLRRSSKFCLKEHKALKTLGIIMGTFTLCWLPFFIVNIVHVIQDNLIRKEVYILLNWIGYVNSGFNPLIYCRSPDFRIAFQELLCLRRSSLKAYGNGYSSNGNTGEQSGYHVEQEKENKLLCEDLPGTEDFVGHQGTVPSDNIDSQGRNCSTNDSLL
Method in brief: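 Assay format: CHO-ADRB2 cells, 18-20hr seeding at 37C/5% CO2, then compound plus 1nM isoproterenol agonist mix for 0.5hr RT. Homogeneous time-resolved fluorescence cAMP detection after 1hr, expressed as 665/615 nm ratio.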

[11] = biological target: Beta-2 adrenergic receptor (Homo sapiens) (UniProt P07550); experiment: Adrenergic beta2 receptor (ADRB2) small molecule agonists, cell-based qHTS assay (AID 1963593);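 also: CHO cells stably overexpressing human ADRB2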
Method in brief: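 CHO cells stably over-expressing ADRB2 were plated overnight at 37C, then dosed with compounds plus a stimulation mix containing 100uM IBMX and 25uM Ro-20-1724 for 0.5hr at room temperature. cAMP was measured by HTRF competition, 1hr.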

[12] = biological target: D(2) dopamine receptor (Homo sapiens) (UniProt P14416); experiment: Dopamine D2 receptor (DRD2) small molecule agonists, cell-based qHTS assay (AID 1963594); also: nearly all actives have a fitted effect of over 35% in size
Sequence of D(2) dopamine receptor (Homo sapiens) (P14416 whole entry, looked up): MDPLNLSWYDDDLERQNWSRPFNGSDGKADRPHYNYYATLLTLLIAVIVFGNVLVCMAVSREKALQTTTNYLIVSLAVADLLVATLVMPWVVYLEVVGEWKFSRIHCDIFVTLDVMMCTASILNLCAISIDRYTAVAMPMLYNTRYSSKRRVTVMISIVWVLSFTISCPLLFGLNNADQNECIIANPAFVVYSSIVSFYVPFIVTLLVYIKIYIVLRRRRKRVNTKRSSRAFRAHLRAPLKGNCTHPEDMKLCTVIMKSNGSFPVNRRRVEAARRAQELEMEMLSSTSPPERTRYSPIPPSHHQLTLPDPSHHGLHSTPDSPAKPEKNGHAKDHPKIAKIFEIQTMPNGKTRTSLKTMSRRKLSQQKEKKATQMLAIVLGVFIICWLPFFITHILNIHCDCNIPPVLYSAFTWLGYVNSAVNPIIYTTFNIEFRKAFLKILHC
Method in brief: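 HEK293 cells stably expressing human DRD2, pre-treated with PDE inhibitor Ro20-1724 (0.1 mM final) and compound 10 min at room temperature, then stimulated with NKH477 (200nM […]) for 30 min. cAMP read by HTRF (665/620 nm).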

[13] = G protein-coupled receptor (GPCR) small molecule agonists, calcium flux assay: HEK293 wild type cell line counter screen (AID 1920065)
Method in brief: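 Following 18 h incubation at 37 C/5% CO2, plates got calcium dye for 1 h; compounds, ATP or DMSO were then pinned in and fluorescence followed kinetically (480/540 nm).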

[14] = p53 small molecule agonists, cell-based qHTS assay with human liver microsomes: qHTS cell viability counter screen (AID 1963579); also: nearly all actives have a fitted effect of over 45% in size
Method in brief: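 Metabolic activation used human liver microsomes and NADPH, both 0.5 mg/mL final, over 16 hours at 37 C on p53RE-bla cells (4,000/well). Cytotoxicity measured by CellTiter-Glo luminescence, 30 min at room temperature.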

[15] = p53 small molecule agonists, cell-based qHTS assay (AID 1963582; active = well fitted activation curve with a large enough effect in the signal ratio in the repeat runs, not every such curve was filed as active; the % refers to the signal ratio)
Method in brief: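 Measured: fluorescence from cleaved LiveBLAzer substrate. System: p53RE-bla cells, 16 h compound treatment at 37 C, 2 h substrate step at room temperature.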

[16] = biological target: Muscarinic acetylcholine receptor M1 (Homo sapiens) (UniProt P11229); experiment: Cholinergic receptor muscarinic 1 (CHRM1) small molecule antagonists, cell-based qHTS assay (AID 1963588); also: nearly all actives have a fitted effect of over 40% in size
Method in brief: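 Compounds were tested at 15 concentrations in three independent runs. Dye-loaded CHRM1-CHO cells were exposed 5 min at room temperature before stimulation by acetylcholine added at 50nM. Intracellular calcium was read kinetically on FDSS for 3 min.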

[17] = cAMP Responsive Elements (CRE) small molecule antagonists, cell-based qHTS assay (AID 1963591; active = well fitted inhibition curve with a large enough effect in the signal ratio in the repeat runs, not every such curve was filed as active; the % refers to the signal ratio)
Method in brief: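 Reporter line CRE-bla HEK 293T in dialyzed-FBS DMEM; cells preincubated 18 h, treated 3 h with compound plus NKH477 (0.25 uM final); LiveBLAzer FRET, 2 h RT.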

[18] = biological target: D(2) dopamine receptor (Homo sapiens) (UniProt P14416); experiment: Dopamine D2 receptor (DRD2) small molecule antagonists, cell-based qHTS assay (AID 1963595; active = well fitted inhibition curve with a large enough effect in the signal ratio in the repeat runs, with a control signal flat; the % refers to the signal ratio)
Method in brief: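 In this cell-based antagonist screen, compounds act for 10 min at room temperature before a 30 min challenge with 12 nM quinpirole and 200 nM NKH477. cAMP is quantified by HTRF competition in DRD2-HEK293 cells containing 0.1 mM Ro20-1724.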

[19] = cAMP Responsive Elements (CRE) small molecule agonists, cell-based qHTS assay (AID 1963590)
Method in brief: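 Test agents in DMSO were incubated 3 h at 37 C/5% CO2 with CRE-bla HEK 293T cells seeded 18 h earlier; LiveBLAzer B/G FRET substrate was added and read after 2 h at room temperature.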

[20] = p53 small molecule agonists, cell-based qHTS assay with rat liver microsomes (AID 1963578)
Method in brief: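 Metabolic activation by rat liver microsomes and NADPH, each 0.5 mg/mL final, added right after compounds to p53RE-bla reporter cells (4,000/well, plated 5 h earlier). 16 h at 37 C, then LiveBLAzer substrate for 2 h at room temperature in the dark; fluorescence read-out.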
% is scaled to controls: 0 for no effect and ±100 for the full control effect.

Cc1nccn1-c1ccc(Sc2cccc(C3(C(N)=O)CCOCC3)c2)cc1
inactive: Potency [1] | Potency [2] | Potency [3] | Potency [4] | Potency [5] | Potency [6] | Potency [7] | Potency [8] | Potency [9] | Potency [10] | Potency [11] | Potency [12]

CCn1c(=O)c2c(nc(/C=C/c3ccc(OC)c(OC)c3)n2C)n(CC)c1=O
inactive: Potency [1] | Potency [2] | Potency [3] | Potency [13] | Potency [14] | Potency [5] | Potency [6] | Potency [15] | Potency [8] | Potency [16] | Potency [9] | Potency [17] | Potency [12] | Potency [18]

CCOCN(C(=O)CS(=O)(=O)O)c1c(C)cccc1CC
inactive: Potency [1] | Potency [2] | Potency [3] | Potency [13] | Potency [14] | Potency [5] | Potency [6] | Potency [9] | Potency [19] | Potency [17] | Potency [10] | Potency [11] | Potency [12] | Potency [18]

CCN1CCN(C(=O)N[C@@H](C(=O)N[C@@H]2C(=O)N3C(C(=O)O)=C(CSc4nnnn4C)CS[C@H]23)c2ccc(O)cc2)C(=O)C1=O
inactive: Potency [1] | Potency [2] | Potency [3] | Potency [13] | Potency [20] | Potency [14] | Potency [6] | Potency [15] | Potency [7] | Potency [8] | Potency [16] | Potency [19] | Potency [17] | Potency [10] | Potency [12] | Potency [18]

CC(C)(C)c1cc(/C=C2\SC(=N)NC2=O)cc(C(C)(C)C)c1O
inactive: Potency [2] | Potency [3] | Potency [13] | Potency [20] | Potency [14] | Potency [5] | Potency [9] | Potency [18]
active: Potency [1] 30.6 µM

CCCCN(CCCC)CCC(O)c1cc2c(Cl)cc(Cl)cc2c2cc(C(F)(F)F)ccc12 (stereo unspecified)
inactive: Potency [2] | Potency [3] | Potency [13] | Potency [14] | Potency [5] | Potency [6] | Potency [7] | Potency [8] | Potency [16] | Potency [9] | Potency [19] | Potency [10] | Potency [11] | Potency [12]
active: Potency [1] 21.1 µM

CC(C)(CO)[N+](=O)[O-]
inactive: Potency [1] | Potency [2] | Potency [3] | Potency [13] | Potency [14] | Potency [5] | Potency [6] | Potency [7] | Potency [8] | Potency [16] | Potency [9] | Potency [19] | Potency [17] | Potency [10] | Potency [11] | Potency [12] | Potency [18]

O=S(=O)(O)c1cc(S(=O)(=O)O)c2ccc3c(S(=O)(=O)O)cc(S(=O)(=O)O)c4ccc1c2c43
inactive: activity change, negative = cytotoxicity [1] 0.791% [at 19 µM] | activity, positive = activation [2] -1.98% [at 19 µM] | activity change [3] 0.0619% [at 11.8 µM, active compounds read high] | activation [13] 0.205% [at 11.8 µM] | activation [20] -1.38% [at 13.6 µM] | activity change, negative = cytotoxicity [14] -2.1% [at 13.5 µM] | activity change, negative = cytotoxicity [5] 1.49% [at 13.5 µM] | activity change, negative = cytotoxicity [6] -29.1% [at 13.5 µM] | activation [15] 4.26% [at 13.5 µM] | activity, negative = inhibition [7] -5.22% [at 12.7 µM] | activation [8] -0.138% [at 15.9 µM] | activity, negative = inhibition [16] -5.56% [at 12.6 µM] | activation [9] -0.115% [at 15.8 µM] | activation [19] 0.24% [at 19 µM] | activity change, negative = inhibition [17] -8.72% [at 18.9 µM] | activity change, negative = inhibition [10] 1.38% [at 19 µM] | activation [11] -12.6% [at 19 µM] | activation [12] 0.241% [at 19 µM] | activity change, negative = inhibition [18] -2.86% [at 18.9 µM]
